In PubChem BioAssay one finds composite z-score and z-score data, which are given here for five compounds.

Experiment [1] can be described thus: compounds binding Alexa647 anti-His antibody – biochemical, small-molecule microarray, 635 nm fluorescence, artefact control for SMM control protein annotation, primary screen (AID 1128).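 Also: score merges feature fluorescence with signal-to-noise for each printed compound spot.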 Particulars: higher = more signal.
In experiment [2] the test system is Human papillomavirus type 1a E7 protein (residues 1-88). Briefly: HPV1a E7 small-molecule binders, primary screen, biochemical, small-molecule microarray, residues 1-88, 635 nm (AID 1129). The conditions noted are these: small-molecule microarray binding, fluorescence 635 nm; higher = more signal.
The target in experiment [3] is Focal adhesion kinase 1 (Homo sapiens) (UniProt Q05397). As to the kind of experiment: PTK2 protein binding on printed compound slides – biochemical, small-molecule microarray, 635/667 nm fluorescence, BSA, DTT, primary screen (AID 1130).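 Also: composite of spot emission at 667 nm and signal to noise over triplicate slides.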 The conditions noted are these: 635 nm fluorescence, higher = more signal.
For experiment [4], the system named is Fibrinogen (Alexa647-labelled). As to the kind of experiment: Alexa647-fibrinogen binding to printed small molecules – biochemical, small-molecule microarray, 635/667 nm fluorescence, artefact control for SMM control-protein annotation, profiling panel (AID 1131).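 Also: z-score merges 667 nm fluorescence with per-spot signal-to-noise over triplicate slides.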 The conditions noted are these: fibrinogen-A647 binding fluorescence, higher = more signal.
Experiment [5] deals with Follistatin (Homo sapiens) (UniProt P19883). Briefly: FST protein binding to printed compounds – biochemical, small-molecule microarray, 635/667 nm fluorescence, primary screen (AID 1132). The conditions noted are these: 635 nm fluorescence, higher = more signal.
The target of experiment [6] is Fibroblast growth factor 2 (Homo sapiens) (UniProt P09038). As to the kind of experiment: basic fibroblast growth factor binding to printed compounds – biochemical, small-molecule microarray, 635/667 nm fluorescence, primary screen (AID 1133). Particulars: FGF2, fluorescence 635/667, higher = more signal.
A short description of experiment [7]: JC-1 mitochondrial potential readout, lung cancer cells – cell-based, A549, JC-1 fluorescence, basal, 24 h, 100 nL, profiling panel (AID 1138).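 Also: A549 lung adenocarcinoma cells under basal conditions with no added stimulus; test concentration not given here.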 Particulars: higher = more signal.
For a further experiment, the system named is Lefty1. As to the kind of experiment: Lefty1 protein binding to printed compounds – biochemical, small-molecule microarray, 635/667 nm fluorescence, primary screen (AID 1139). The conditions noted are these: fluorescence 635/667, higher = more signal.
Experiment [8] has as its system wheat germ agglutinin (Triticum aestivum), Alexa647-labelled. Briefly: Alexa647-WGA lectin binding to printed small molecules – biochemical, small-molecule microarray, 635/667 nm fluorescence, artefact control for SMM control-protein annotation, profiling panel (AID 1140).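 Also: score merges 667 nm feature emission with signal to noise over triplicate slides.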 Particulars: WGA-A647 binding, 635 nm fluorescence, higher = more signal.
Experiment [9] concerns the target Luciferin 4-monooxygenase (Photinus pyralis) (UniProt P08659). As to the kind of experiment: inhibition of purified Photinus pyralis luciferase – biochemical, luminescence, purified enzyme, 2006 set, primary screen (AID 1141).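 Also: cell-free assay with purified firefly luciferase at 100 ng per well in PBS; test concentration not given here.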 Particulars: purified firefly luciferase, SteadyGlo luminescence, 30 min; higher = more signal, called active from +8 up or from −8 down.
Experiment [10] relates to Wnt5a (protein binding on small-molecule microarray). Briefly: small molecules binding Wnt5a protein – biophysical, small-molecule microarray, 635/667 nm fluorescence, primary screen (AID 1142).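 Also: fluorescence read at 667 nm with signal to noise per printed feature.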 The conditions noted are these: 635 nm fluorescence, higher = more signal.
Experiment [11] in a line: ATP-based viability of Huh7 replicon cells – cell-based, CellTiter-Glo luminescence, basal, 48 h, cytotoxicity control for HCV replication inhibitor project, primary screen (AID 1143).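 Also: Huh7 hepatoma cells carrying a hepatitis C replication reporter with no stimulus; test concentration not given here.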 The conditions noted are these: higher = more signal, called active from +8 up or from −8 down. (In antiviral work, replicon cells carry a viral genome segment that copies itself.)
The nature of experiment [12]: Pseudomonas biofilm growth suppression – PAO1 strain, BacTiter-Glo luminescence, LB-PBS, primary screen (AID 1144). Particulars: P. aeruginosa PAO1 biofilm, 12 h, higher = more signal.
Experiment [13] in a line: basal CRE-LacZ reporter activity in PC12 – cell-based, unstimulated, primary screen (AID 1145). The conditions noted are these: no forskolin, luminescence, 4.5 h, higher = more signal, called active from +8 up or from −8 down.
Experiment [14] is described as follows: forskolin-driven CRE-LacZ activity in PC12 – cell-based, CRE-LacZ reporter, forskolin-stimulated, primary screen (AID 1146).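 Also: PC12 cells with 6xCRE LacZ reporter stimulated by forskolin 10 µM; beta-galactosidase reporter signal reflecting CREB driven transcription.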 Particulars: luminescence, 4.5 h, higher = more signal, called active from +8 up or from −8 down.
Experiment [15] deals with Streptavidin (Streptomyces avidinii) (UniProt P22629). As to the kind of experiment: compounds binding control protein streptavidin – biophysical, small-molecule microarray, 635/667 nm fluorescence, artefact control for SMM compound annotation, primary screen (AID 1147).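 Also: signal reflects streptavidin binding to arrayed compounds as a control protein.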 The conditions noted are these: higher = more signal.
Experiment [16] is described as follows: probe aInhba binding on compound microarray – biochemical, small-molecule microarray, 635/667 nm fluorescence, primary screen (AID 1148).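 Also: score merges 667nm spot fluorescence with signal-to-noise for antibody binding to printed compounds.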 The conditions noted are these: higher = more signal.
The target in experiment [17] is Torsin-1A (Homo sapiens) (UniProt O14656). Briefly: TOR1A wild-type binding on microarray – cell lysate, small-molecule microarray, lysate, 635/667 nm, primary screen (AID 1149). Particulars: COS7 hTOR1A-WT lysate, 635 nm fluorescence, higher = more signal.
For experiment [18] the target is unchanged. As to the kind of experiment: torsin A mutant lysate binding on microarrays – cell lysate, small-molecule microarray, COS7 lysate, 635/667 nm fluorescence, primary screen (AID 1150).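 Also: score pools 667 nm emission and signal to noise measuring lysate protein binding.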 The conditions noted are these: COS7 hTOR1A mutant lysate, 635 nm fluorescence, higher = more signal.
Experiment [19] relates to Sonic hedgehog protein (Shh). As to the kind of experiment: Sonic hedgehog microarray binding compounds – biochemical, small-molecule microarray, 635/667 nm fluorescence, primary screen (AID 1151).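 Also: Shh protein binding to compounds spotted on small-molecule microarray slides; score combines spot fluorescence intensity with signal-to-noise across triplicate slides.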 The conditions noted are these: 635 nm fluorescence, higher = more signal.

Active and inactive are the calls of the source. Unless noted, no rule for the calls is given here.

Chain of Torsin-1A (Homo sapiens) (O14656 whole entry, looked up): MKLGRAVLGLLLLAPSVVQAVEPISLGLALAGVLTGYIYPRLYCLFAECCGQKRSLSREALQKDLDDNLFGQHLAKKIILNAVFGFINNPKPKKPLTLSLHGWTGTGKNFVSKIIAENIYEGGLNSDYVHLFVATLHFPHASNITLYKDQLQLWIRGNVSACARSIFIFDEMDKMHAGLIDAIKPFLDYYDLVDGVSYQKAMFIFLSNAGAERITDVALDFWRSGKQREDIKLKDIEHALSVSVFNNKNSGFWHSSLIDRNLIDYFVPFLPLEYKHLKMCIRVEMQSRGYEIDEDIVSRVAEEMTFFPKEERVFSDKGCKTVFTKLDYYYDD
Chain of Focal adhesion kinase 1 (Homo sapiens) (Q05397 whole entry, looked up): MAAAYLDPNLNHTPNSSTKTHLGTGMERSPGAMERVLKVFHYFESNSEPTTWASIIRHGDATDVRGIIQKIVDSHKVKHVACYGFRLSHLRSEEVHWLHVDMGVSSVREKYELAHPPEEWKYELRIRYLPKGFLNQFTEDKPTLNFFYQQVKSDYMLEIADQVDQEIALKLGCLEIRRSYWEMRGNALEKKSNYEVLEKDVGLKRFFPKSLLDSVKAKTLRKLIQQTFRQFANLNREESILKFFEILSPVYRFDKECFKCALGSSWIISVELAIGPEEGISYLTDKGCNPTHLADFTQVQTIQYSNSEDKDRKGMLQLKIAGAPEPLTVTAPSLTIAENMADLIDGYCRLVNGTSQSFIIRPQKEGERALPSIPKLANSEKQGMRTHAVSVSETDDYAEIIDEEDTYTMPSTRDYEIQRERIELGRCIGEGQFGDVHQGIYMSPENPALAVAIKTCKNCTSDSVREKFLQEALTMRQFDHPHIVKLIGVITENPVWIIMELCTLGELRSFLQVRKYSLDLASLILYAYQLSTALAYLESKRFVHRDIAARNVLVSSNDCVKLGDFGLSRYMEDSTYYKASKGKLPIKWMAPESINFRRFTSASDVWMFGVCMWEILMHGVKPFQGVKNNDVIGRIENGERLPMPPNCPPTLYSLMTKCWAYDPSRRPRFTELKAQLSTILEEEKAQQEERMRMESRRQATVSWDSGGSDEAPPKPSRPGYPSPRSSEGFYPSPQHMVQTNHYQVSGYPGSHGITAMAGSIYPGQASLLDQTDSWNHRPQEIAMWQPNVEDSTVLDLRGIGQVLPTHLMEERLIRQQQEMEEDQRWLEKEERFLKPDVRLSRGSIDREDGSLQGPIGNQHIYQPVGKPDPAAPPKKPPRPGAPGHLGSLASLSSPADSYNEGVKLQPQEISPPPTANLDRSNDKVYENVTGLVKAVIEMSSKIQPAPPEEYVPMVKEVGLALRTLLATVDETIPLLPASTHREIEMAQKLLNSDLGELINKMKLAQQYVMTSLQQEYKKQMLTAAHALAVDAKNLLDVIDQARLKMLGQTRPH
Chain of Luciferin 4-monooxygenase (Photinus pyralis) (P08659 whole entry, looked up): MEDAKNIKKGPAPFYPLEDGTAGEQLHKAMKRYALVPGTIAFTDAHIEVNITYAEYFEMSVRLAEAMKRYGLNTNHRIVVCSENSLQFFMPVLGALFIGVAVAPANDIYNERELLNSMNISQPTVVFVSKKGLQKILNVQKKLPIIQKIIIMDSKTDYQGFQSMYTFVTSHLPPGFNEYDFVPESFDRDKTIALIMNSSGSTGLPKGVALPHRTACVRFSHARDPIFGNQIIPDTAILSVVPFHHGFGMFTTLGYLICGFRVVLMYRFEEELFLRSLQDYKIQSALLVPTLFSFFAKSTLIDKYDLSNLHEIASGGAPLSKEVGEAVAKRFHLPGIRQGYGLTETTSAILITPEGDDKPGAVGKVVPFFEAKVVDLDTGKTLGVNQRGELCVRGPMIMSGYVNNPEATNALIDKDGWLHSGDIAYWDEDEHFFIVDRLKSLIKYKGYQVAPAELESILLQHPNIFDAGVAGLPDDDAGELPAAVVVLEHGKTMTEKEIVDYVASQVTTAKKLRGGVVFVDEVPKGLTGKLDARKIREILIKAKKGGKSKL
Chain of Fibroblast growth factor 2 (Homo sapiens) (P09038 whole entry, looked up): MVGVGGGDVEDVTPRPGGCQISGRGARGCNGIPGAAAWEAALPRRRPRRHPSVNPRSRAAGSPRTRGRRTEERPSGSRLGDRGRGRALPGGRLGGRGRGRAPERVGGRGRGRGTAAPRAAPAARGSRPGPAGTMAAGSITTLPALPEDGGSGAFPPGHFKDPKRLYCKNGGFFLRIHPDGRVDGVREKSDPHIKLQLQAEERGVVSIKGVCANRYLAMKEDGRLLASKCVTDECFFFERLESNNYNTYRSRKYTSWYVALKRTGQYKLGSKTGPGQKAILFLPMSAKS
Chain of Streptavidin (Streptomyces avidinii) (P22629 whole entry, looked up): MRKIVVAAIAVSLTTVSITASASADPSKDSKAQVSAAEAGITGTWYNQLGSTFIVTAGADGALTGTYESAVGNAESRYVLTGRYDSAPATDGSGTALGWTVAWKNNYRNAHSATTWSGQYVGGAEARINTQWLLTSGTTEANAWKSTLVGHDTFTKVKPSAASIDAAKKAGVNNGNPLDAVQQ
Chain of Follistatin (Homo sapiens) (P19883 whole entry, looked up): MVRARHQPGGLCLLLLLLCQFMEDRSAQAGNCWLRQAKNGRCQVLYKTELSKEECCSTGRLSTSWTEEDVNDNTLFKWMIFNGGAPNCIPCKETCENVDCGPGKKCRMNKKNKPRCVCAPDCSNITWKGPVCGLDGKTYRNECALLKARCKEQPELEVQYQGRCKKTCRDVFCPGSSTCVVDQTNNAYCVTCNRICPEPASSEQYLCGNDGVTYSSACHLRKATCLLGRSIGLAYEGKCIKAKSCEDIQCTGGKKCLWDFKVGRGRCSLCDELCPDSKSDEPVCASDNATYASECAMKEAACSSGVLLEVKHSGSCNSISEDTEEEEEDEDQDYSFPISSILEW

As to `CCCC[C@H]1OB(O)C[C@H]2C1=C(C)C[C@H]1C(=O)N(Cc3ccccc3)C(=O)[C@H]12`, the composite z-score in [1] amounted to 0.201; in experiment [2], 0.366; in experiment [3], 0.553; in experiment [4], 0.311; in [5], 0.797; in [6] it was 1.26. Moreover, the composite z-score is 0.63 in the experiment on Lefty1; -0.144 in experiment [8]; 0.34 in experiment [10]; -0.0276 in experiment [15]; -0.122 in experiment [16]; 0.358 with Torsin-1A (Homo sapiens) [17]. Besides, the composite z-score in the experiment with Torsin-1A (Homo sapiens) [18] came to 0.528; in experiment [19], 1.01. Besides, the z-score in experiment [7] is 0.625; in experiment [9] it was -1.15 (inactive); in experiment [11], 0.342 (inactive); in [12], 0.464 (inactive); in experiment [13] it was -0.23 (inactive); in experiment [14], -0.155 (inactive).

On to `O=C1C2C=CC(C(O)c3ccc(F)cc3)N(Nc3ccccc3)C2C(=O)N1c1ccccc1` (stereo not given), for which the composite z-score was 1.33 in experiment [1]; 1.22 in experiment [2]; 0.734 in experiment [3]; 0.266 in experiment [4]; -0.143 in experiment [5]; -0.762 in experiment [6]. For the same compound, the composite z-score was -0.233 with Lefty1; 0.684 in experiment [8]; 0.137 in experiment [10]; 0.0517 in experiment [15]; 0.212 in experiment [16]; 0.171 in the experiment with Torsin-1A (Homo sapiens) [17]. The figures for the composite z-score (with Torsin-1A (Homo sapiens) [18]; in experiment [19]) were -0.27 and -0.61, respectively. Besides, the z-score is -0.101 in [7]; 0.165 (inactive) in [9]; 0.633 (inactive) in [11]; -0.686 (inactive) in experiment [12]; -0.522 (inactive) in experiment [13]; -0.49 (inactive) in experiment [14].

As for `C=C[C@@H](COC(C)=O)N(Cc1ccccc1[N+](=O)[O-])S(=O)(=O)c1ccc(Br)cc1`, the composite z-score in experiment [1] turned out to be 2.18; in experiment [2], 1.11; in experiment [3] it was 0.547; in experiment [4], 0.619; in [5], 1.42; in [6], 1.51. For the same compound, the composite z-score in the experiment with Lefty1 was 0.929; in experiment [8], 0.567; in experiment [10] it was 0.521; in experiment [15], 1.16; in experiment [16] it was -0.104; in the experiment with Torsin-1A (Homo sapiens) [17], 0.55. For the same compound, the composite z-score with Torsin-1A (Homo sapiens) [18] amounted to 1.58; in experiment [19], 1.97. Further, the z-score is 0.505 in experiment [7]; 0.335 (inactive) in experiment [9]; -4.76 (inactive) in experiment [11]; -1.65 (inactive) in experiment [12]; -0.0108 (inactive) in experiment [13]; -1.41 (inactive) in [14].

Consider `Cc1ccc(S[C@]2(C(=O)NCC(C)C)CC(=O)N(Cc3ccccc3)[C@@H]2c2ccc(CO)cc2I)cc1`, for which the composite z-score came out at 1.38 in experiment [1]; 0.904 in experiment [2]; 0.139 in experiment [3]; 0.312 in [4]; 1.27 in experiment [5]; 0.564 in [6]. Also, the composite z-score is 0.536 in the experiment with Lefty1; 0.503 in [8]; 0.185 in experiment [10]; 0.176 in experiment [15]; 0.0422 in experiment [16]; 0.298 with Torsin-1A (Homo sapiens) [17]. Also, the results for the composite z-score (with Torsin-1A (Homo sapiens) [18]; in experiment [19]) were 0.835 and 2.21, respectively. Besides, the z-score in experiment [7] is 1.03; in experiment [9] it was -0.56 (inactive); in [11], -2.48 (inactive); in experiment [12], 0.229 (inactive); in experiment [13], 0.856 (inactive); in experiment [14], 1.27 (inactive).

For the compound `NC(=O)NCC#Cc1ccc2c(c1)[C@]1(C(=O)N2)[C@H](C(=O)NC[C@H](O)c2ccccc2)[C@H]2C(=O)O[C@H](c3ccccc3)[C@H](c3ccccc3)N2[C@@H]1c1ccc(O)cc1`, the composite z-score was found to be 0.489 in experiment [1]; 1.17 in [2]; 0.58 in experiment [3]; 0.673 in experiment [4]; 1.17 in experiment [5]; 1.21 in experiment [6]. The composite z-score with Lefty1 turned out to be 0.595; in [8], 1.09; in experiment [10], 0.545; in experiment [15], 1.34; in experiment [16], 0.529; in the experiment with Torsin-1A (Homo sapiens) [17], 0.325. Moreover, the composite z-score with Torsin-1A (Homo sapiens) [18] was 0.816; in experiment [19], 1.02. For the same compound, the z-score was -2.34 in [7]; -0.0138 (inactive) in experiment [9]; 0.525 (inactive) in [11]; -0.846 (inactive) in [12]; -0.465 (inactive) in experiment [13]; -0.467 (inactive) in [14].
